# Screening data as filed in PubChem BioAssay.
# A selection: hits, their analogues and other compounds. The true share with any hit is near 8%.
# LASV entry inh: Lassa virus entry inhibition; actives 4.1% (n = 18,000); Potency, µM (highest dose often 49.2 µM), for inactives: at the top dose activity change, negative = inhibition, most hits filed as inhibitors; Lassa virus pseudotyped entry inhibition, cell-based qHTS
# Marburg entry: Marburg virus entry inhibition | AID 720532 | Potency, µM (series often up to 49.2 µM), inactives show top-dose activity change, negative = inhibition, usual class: inhibitors | actives 6.5% (n = 18,000) | Marburg virus pseudotype entry/binding inhibition, cell-based
# * hit, by the source's call; ? = inconclusive; . = not tested or not shown; ! = repeats disagree; [ ] = remark or other dose. Calls follow the shape of the full dose curve; tested in HEK293 cells. % is scaled to controls: 0 for no effect and ±100 for the full control effect; potency is read from the fitted curve at half-maximal effect.
SMILES,LASV entry inh,Marburg entry
CC(NC(=O)C1CCOCC1)c1nnc2n1CCN(Cc1ccc(F)cc1)CC2 (stereo unspecified),-3.9%,5.7%
CCN(CC)CCNC(=O)COc1ccc(OC)cc1,-3.5%,-23.3%
COC(=O)C1=C(C#N)NC(C)=C(C(=O)OC(C)C)C1c1cccc([N+](=O)[O-])c1 (stereo unspecified),-25.1%,?
COc1ccc(C[C@H](N)C(=O)N[C@H]2[C@@H](O)[C@H](n3cnc4c(N(C)C)ncnc43)O[C@@H]2CO)cc1,4.47µM*,3.98µM*
COC(=O)Nc1nc2ccc(Oc3cccc(NC(=O)Nc4cc(C(F)(F)F)ccc4F)c3)cc2[nH]1,-50.3%,?
CCC(Oc1ccccc1)C(=O)N[C@@H]1C(=O)N2[C@@H]1SC(C)(C)[C@@H]2C(=O)O (stereo partly specified),-11.6%,-10.3%
C=CCOC(=O)N[C@H](c1ccccc1)C(C(C)=O)C(C)=O,7.4%,?
CN(C)c1ccc(-c2nc(N(C)Cc3ccco3)c3ccccc3n2)cc1,29.0%,?
C[C@H]1CC[C@]2(NC1)O[C@H]1C[C@H]3[C@@H]4CC[C@H]5C[C@@H](O[C@@H]6O[C@H](CO)[C@H](O[C@@H]7O[C@H](CO)[C@@H](O)[C@H](O[C@@H]8OC[C@@H](O)[C@H](O)[C@H]8O)[C@H]7O[C@@H]7O[C@H](CO)[C@@H](O)[C@H](O)[C@H]7O)[C@H](O)[C@H]6O)CC[C@]5(C)[C@H]4CC[C@]3(C)[C@H]1[C@@H]2C,14.1µM*,4.47µM*
COC(=O)/C=C/c1cc(O)ccc1O,-27.3%,-11.6%
COc1cc(C=C2CCC/C(=C\c3ccc(O)c(OC)c3)C2=O)ccc1O,31.6µM*,?
COC(=O)N[C@@H](c1ccco1)C(C(C)=O)C(=O)OC (stereo partly specified),6.1%[8.59 µM],-27.0%[8.59 µM]
C(#CCN1CCCC1)CN1CCCC1,?,8.91µM*
CN1CCC[C@@H]1c1cccnc1,-3.6%,11.3%
C=C1CCC(O)C/C1=C\C=C1/CCCC2(C)C1CCC2C(C)/C=C/C(C)C(C)C (stereo unspecified),-29.2%,26.6%
CN1CC(CNC(=O)OCc2ccccc2)CC2c3cccc4c3c(cn4C)CC21 (stereo unspecified),?,10µM*
C[C@H](C[C@H](N)C(=O)O)C(=O)O,-9.5%,-3.0%
C[C@@H](Cc1ccccc1)NCCC(c1ccccc1)c1ccccc1,?,7.94µM*
OCCOCCN1CCN(C2=Nc3ccccc3Sc3ccccc32)CC1,-23.7%,-9.5%
O[C@@H]1[C@@H]2c3cc4c(cc3CN3CCC(=C[C@@H]1O)[C@H]23)OCO4,?,2.51µM*
CCCCC(=O)O[C@H]1CC[C@H]2[C@@H]3CCc4cc(O)ccc4[C@H]3CC[C@]12C,?,-14.7%
COc1ccc(CC2NC[C@H](O)[C@H]2OC(C)=O)cc1 (stereo partly specified),0.316µM*,0.316µM*
COC(=O)[C@]1(C)C=C[C@@H](C)[C@H](c2ccccc2Br)N1C(=O)C(F)(F)F,.,-15.2%[8.59 µM]
CN1CCN(C2=Nc3ccccc3Oc3ccc(Cl)cc32)CC1,-6.3%[17.8 µM],?
Nc1nc2ncc(=O)[nH]c2c(=O)[nH]1,2.7%,7.3%
SMILES,LASV entry inh,Marburg entry
CO[C@H]1C[C@H](O[C@H]2[C@H](C)[C@@H](O[C@@H]3O[C@H](C)C[C@H](N(C)C)[C@H]3O)[C@@H](C)C[C@]3(CO3)C(=O)[C@H](C)[C@@H](O)[C@@H](C)[C@@H](C)OC(=O)[C@@H]2C)O[C@@H](C)[C@@H]1O,-14.2%[17.8 µM],-6.7%[17.8 µM]
COC(=O)C1=C(C)NC(C)=C([N+](=O)[O-])C1c1ccccc1C(F)(F)F (stereo unspecified),-28.9%,-26.9%
NC(=O)Cc1ccccc1Oc1nccc(-c2c(-c3ccc(F)cc3)ncn2C2CCNCC2)n1,-29.8%,?
C[C@]12O[C@H](C[C@]1(O)CO)n1c3ccccc3c3c4c(c5c6ccccc6n2c5c31)CNC4=O,11.2µM*,1µM*
COC(=O)CC1c2ccccc2C(Cc2ccc(OC)cc2)C(C)N1C(=O)OC (stereo unspecified),10.5%[8.59 µM],?
CC(=O)N[C@@H](CSC(=O)[C@]1([C@@H](O)C(C)C)NC(=O)[C@H](C)[C@@H]1O)C(=O)O,3.55µM*,?
CC1CCC(C(C)C)[C@H](O)C1 (stereo partly specified),11.0%,-6.7%
c1ccc2c(c1)Sc1ccccc1N2CCN1CCCC1,-28.1%,?
Fc1ccc([C@@H]2CCNC[C@H]2COc2ccc3c(c2)OCO3)cc1,?,5.62µM*
CCN(CCO)CCCC(C)Nc1ccnc2cc(Cl)ccc12 (stereo unspecified),-17.1%,1.26µM*
CCN1C(=NCc2ccc3c(c2)OCO3)NC(CCc2ccccc2)C(C(=O)OC)=C1C (stereo unspecified),48.8%[8.59 µM],-29.8%[8.59 µM]
NS(=O)(=O)c1cc2c(cc1Cl)N[C@@H]([C@@H]1C[C@@H]3C=C[C@H]1C3)NS2(=O)=O,-6.9%,6.2%
COc1ccc(CNc2nc(NCc3ccc(OC)cc3)c3ncn(C4CCCCC4)c3n2)cc1,?,3.55µM*
CN1CCCN(C(=O)[C@@H]2C[C@@H](Sc3nc4ccccc4[nH]3)CN2Cc2ccc(OC(F)(F)F)cc2)CC1,9.2%,?
Cc1ccc(O)cc1Nc1ccnc2cc(-c3ccccn3)ccc12,?,14.1µM*
CCCCC/C=C\C[C@@H](O)/C=C/C=C\CCC(=O)O,0.2%,-24.3%
OC1(c2ccc(Cl)cc2)CCN(Cc2c[nH]c3ccccc23)CC1,?,8.91µM*
Clc1ccc(-c2nn3ncccc3c2-c2ccnc(Nc3ccccc3)n2)cc1,.,6.28µM*
C=CCN1CCC2(C)c3cc(O)ccc3CC1C2C (stereo unspecified),1.5%,?
Cc1c(O)cccc1C(=O)N[C@@H](CSc1ccccc1)[C@H](O)CN1C[C@H]2CCCC[C@H]2C[C@H]1C(=O)NC(C)(C)C,28.2µM*,11.2µM*
COc1ccc2ncn(-c3cc(OC(C)c4ccccc4C(F)(F)F)c(C(N)=O)s3)c2c1 (stereo unspecified),?,0.888µM*
Cc1c(CN2CCOc3c(O)cc(-c4nc5ccccc5s4)cc3C2)cnn1C,-17.4%,-12.2%
COc1ccc2c(c1)C[C@@H](C)O[C@]21C(=O)Nc2ccccc21,35.5%[8.59 µM],70.8%[8.59 µM]
CC(=O)OC1CCC2(C)C3=C(CCC2C1(C)C)[C@@]1(C)CCC(C(C)CCC=C(C)C)[C@@]1(C)CC3 (stereo partly specified),-8.3%,-13.5%
CC(=O)Nc1ccccc1-c1nc(CNC(=O)c2cc(C)ccc2C)c(C)o1,-1.5%,7.5%
SMILES,LASV entry inh,Marburg entry
O=S1(=O)c2ccc(Br)cc2N2CCC[C@@H]2CN1Cc1ccc(Cl)cc1,0.9%,?
C=CCC(C)(O)c1cccs1 (stereo unspecified),-4.6%,0.2%
COCC1=C(C(=O)OC)C(c2ccccc2)N(C(C)=O)C(=O)N1 (stereo unspecified),29.7%[8.59 µM],0.8%[8.59 µM]
CN1CCN(C2=Nc3ccccc3Sc3ccc(Cl)cc32)CC1,?,25.1µM*
NC(=Nc1ccccc1)NC(=O)c1nc(Cl)c(N)nc1N,12.1%,?
CC(CCN1CCCCc2nc(C)c(C)cc21)=NO[C@H](C)c1cn([C@H](CO)Cc2ccccc2)nn1,9.3%[8.59 µM],?
CC(=O)OC[C@H]1O[C@H](CC=NO[C@@H](C)CN2CCCc3nc(C)c(C)cc32)C=C[C@@H]1OC(C)=O,-1.6%[8.59 µM],9.1%[8.59 µM]
CO/N=C1\CN(c2nc3c(cc2F)c(=O)c(C(=O)O)cn3C2CC2)CC1CN (stereo unspecified),-12.3%,18.1%
CCCCCCCCCC(=O)NO,-20.2%,-7.4%
NC(=NCc1ccccc1)NC(=O)c1nc(Cl)c(N)nc1N,?,25.1µM*!
O=c1n(CCCN2CCN(c3cccc(Cl)c3)CC2)nc2ccccn12,-0.3%,10.4%
C[C@H]1CC[C@@H]2[C@@H](C)[C@H]3[C@H](C[C@H]4[C@@H]5CC=C6C[C@@H](O[C@]7(O[C@H]8O[C@@H](C)[C@@H](O)[C@@H](O)[C@@H]8O)C[C@@H](O[C@@H]8O[C@H](CO)[C@@H](O)[C@H](O)[C@@H]8O)[C@@H](O)[C@H](CO)O7)CC[C@]6(C)[C@H]5CC[C@@]34C)N2C1,14.1%[17.8 µM],4.4%[17.8 µM]
